Test results as given in PubChem BioAssay (NCI).
Compounds without any hit were thinned out: in the full panel of roughly 83,000, 20% have a hit.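 Note: values are percent growth. 100 is the growth of untreated cells, values between 100 and 0 indicate rising inhibition; between -100 and 0 indicates cell death.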 Unmarked numbers belong to inactive results. Active and inactive are the calls of the source. The calls were made as follows: active = growth percent below 10; inactive = the rest.

Tests used:
Assay in all cases: NCI-60 one-dose screen, 48 h (100 = growth as untreated, 0 = no growth, -100 = all killed)
RPMI-8226 leukemia = settings: 10 µM unless noted
OVCAR-8 ovarian = settings: 10 µM unless noted
OVCAR-5 ovarian = settings: 10 µM unless noted
OVCAR-4 ovarian = settings: 10 µM unless noted
SK-OV-3 ovarian = settings: 10 µM unless noted
IGROV1 ovarian = settings: 10 µM unless noted
OVCAR-3 ovarian = settings: 10 µM unless noted
HS 578T breast = settings: 10 µM unless noted
NCI/ADR-RES ovarian = settings: 10 µM unless noted
T-47D breast = settings: 10 µM unless noted
BT-549 breast = settings: 10 µM unless noted
MDA-MB-435 melanoma = settings: 10 µM unless noted
SW-620 colon = settings: 10 µM unless noted
MCF7 breast = settings: 10 µM
HCT-116 colon = settings: 10 µM unless noted
HCC-2998 colon = settings: 10 µM unless noted
KM12 colon = settings: 10 µM unless noted

Structure (SMILES) | growth (RPMI-8226 leukemia) | growth (OVCAR-8 ovarian) | growth (OVCAR-5 ovarian) | growth (OVCAR-4 ovarian) | growth (SK-OV-3 ovarian) | growth (IGROV1 ovarian) | growth (OVCAR-3 ovarian) | growth (HS 578T breast) | growth (NCI/ADR-RES ovarian) | growth (T-47D breast) | growth (BT-549 breast) | growth (MDA-MB-435 melanoma) | growth (SW-620 colon) | growth (MCF7 breast) | growth (HCT-116 colon) | growth (HCC-2998 colon) | growth (KM12 colon)
O=C(Nc1nc2c(s1)CCc1c-2c(Br)n(Cc2ccccc2)c1Br)c1ccccc1 | 63.2% | 45.4% | 79.9% | -3.77% (active) | 57.2% | 18.8% | 62.3% | 47.9% | 61.8% | 46.4% | 52.8% | 56.1% | 69.2% | 51.5% | 69.9% | 99.1% | 65.5%
Cc1ccc(OCCCCCCNCCO)c(C)c1 | 9.43% (active) | -10% (active) | 35.9% | 16.8% | 16.8% | -4.59% (active) | 24% | 18.5% | 8.9% (active) | 5.9% (active) | 27.6% | 15.2% | 18.1% | 9.1% (active) | 19.1% | -6.64% (active) | 15.1%
COc1ccc(N2C(=O)CC(c3cc(OC)c(OC)c(OC)c3)C3C2=NC(=O)N3C)cc1 (centres undefined) | 119% | 102% | 102% | 105% | 108% | 109% | 108% | 97.1% | 109% | 95.7% | 109% | 101% | 102% | 98.1% |  | 117% | 105%
O=S1(=O)N(Cc2ccccc2)[C@@H](Cc2ccccc2)[C@H](O)[C@H](O)[C@H](Cc2ccccc2)N1Cc1ccccc1 | -7.2% (active) | 7.06% (active) | 41.1% | 15.4% | 6.58% (active) | 10.3% | -22% (active) | 19.7% | -7.86% (active) | 7.87% (active) | 15.7% | -4.2% (active) | 9.22% (active) |  | -36.5% (active) | -45.7% (active) | -41.7% (active)
Cc1ccc(S(=O)c2ccc([N+](=O)[O-])c3nonc23)cc1 (centres undefined) | 91.3% | 99.7% | 118% | 101% | 112% | 104% | 94.5% | 96.5% | 114% | 59.1% | 95.4% | 106% | 29% | 92.9% | 68.9% | 116% | 109%
COc1cc(C(=O)O/N=C(\N)Cc2cccc3ccccc23)cc(OC)c1OC | -36.4% (active) | 1.62% (active) | 48% | 66.8% | 69.2% | 46.9% | 6.38% (active) | 26% | 59.8% | -73.1% (active) | 56.4% | -85.2% (active) | -76.7% (active) | -85.7% (active) |  | -82.5% (active) | -68.4% (active)
COc1cc2nc(-c3cnc(N(C)C)nc3)nc(NC3CCN(Cc4ccccc4)CC3)c2cc1OC | -50.5% (active) | -42.9% (active) | -94.8% (active) | -93.5% (active) | -68% (active) | -76.4% (active) | -85.1% (active) | -47% (active) | -54.1% (active) | -46.6% (active) | -1.66% (active) | -83.6% (active) | -56.3% (active) | -65.5% (active) |  | -92.7% (active) | -60.9% (active)
COc1ccc(-c2cc(=O)c3c(OC)c4ccoc4c(/C=C/C=O)c3o2)cc1 | 0.179% (active) | 28.5% | 77.1% | 37.2% | 84% | 72.7% | 18.3% | 39.2% | 33.5% | 1.64% (active) | -22.9% (active) | 21.5% | 19.6% | 17.3% |  | 92.3% | 80%
O=C(/C=C/c1cccc(Cl)c1)OCc1ccc2cc1OCC#C/C=C\C#CCO2 | 83.8% | 98.2% | 108% | 95.6% | 105% | 92.2% | 116% | 101% | 96.8% | 84.8% | 102% | 106% | 108% |  | 89% | 107% | 104%
COc1cc(C2C3=C(COC3=O)N(CCO)c3cc4c(cc32)OCCO4)cc(OC)c1O (centres undefined) | 32.4% | 27.4% | 87.4% | 40.3% | 24.5% | 27.1% | -31% (active) | 21.9% | 82.9% | 33.4% | -3.23% (active) | -35.1% (active) | 17.2% |  | 12.8% | -10.7% (active) | 
COc1cc(-c2c3c(cn2S(=O)(=O)c2ccccc2)-c2nc(N)sc2CC3)cc(OC)c1OC | 25.3% | 32.7% | 43.4% | 56% | 12.6% | 31.6% | -43.5% (active) | 23% | 14.9% | 44% | 48.5% | -32.1% (active) | 25.6% | 18.5% | 24% | 45.5% | 28.5%
COc1ccc(-c2nc(N3CCN(C(=O)C4CCCCC4)CC3)c3c4c(sc3n2)CCCC4)cc1 | 2.49% (active) | -44.7% (active) | 35.6% | -85.4% (active) | 81% | 33.7% | -38.3% (active) | 12.8% | 84.2% | 3.68% (active) | 61.4% | -54.1% (active) | -1.68% (active) | -10.8% (active) |  | 53.2% | -46.4% (active)
Cc1ccc(F)cc1NC(=O)c1cc(Cl)ccc1Nc1ccccc1 | 32.2% | 27.3% | 70.2% | 51.6% | 82.8% | 71% | 53.4% | 90.4% | 40.1% | 37.1% | 86.2% | 59.5% | 57.5% | 29.7% |  | 28.2% | 37.1%
O=C(NC(=S)Nc1cccc(NC(=S)NC(=O)c2ccccc2)c1)c1ccccc1 | 80.9% | 31.6% | 116% | 16.4% | 44.1% | 69.1% | 65.1% | 18.7% | 60.1% | 54.6% | 58.4% | 61.4% | 74.6% | 58.3% | 67.2% |  | 68%
O=c1cc(NC2CCN(CCCc3ccccc3)CC2)c2cc(Cl)ccc2o1 | -8.63% (active) | -0.533% (active) | 30.5% | 12.7% | 4.31% (active) | -4.09% (active) | -16.6% (active) | 2.69% (active) | 6.68% (active) | 4.55% (active) | 17.8% | -8.02% (active) | 6.98% (active) | 3.46% (active) |  | -6.89% (active) | 0.149% (active)
Cc1cccc(NC(=O)c2sc3nc4c(cc3c2N)CCCC4)c1C | 7.76% (active) | 23% | 44.1% | 65.3% | 32.5% | 40.7% | -10.1% (active) | 25.1% | -15.8% (active) | 36.3% | 37.5% | -40.6% (active) | 23.7% | 17.1% | 14.8% | 22.8% | 8.85% (active)
COc1ccc(CCN2C(=O)CCSC2=S)cc1OC | 37.4% | 97.2% | 96.8% | 90.5% | 105% | 107% | 105% | 93.7% | 103% | 43.4% | 114% | 96.2% | 87.6% | 28% |  | 102% | 5.07% (active)
CCOc1ccc(Nc2ccnc3cc(Cl)ccc23)cc1 | -14.1% (active) | -1.07% (active) | 36% | 16.5% | 2.15% (active) | 14.9% | 11.7% | 29.3% | 3.34% (active) | 1.44% (active) | 14.4% | -7.51% (active) | 14.5% | 4.41% (active) | 9.4% (active) | 12.2% | 6.96% (active)
Oc1[nH]c2ccccc2c1N=Nc1nnc2n1N=C(c1ccccc1)CS2 | 92.8% | 59.1% | 101% | 59.6% | 89.8% | 97.5% | 88.4% | 72% | 105% | 64.3% | 72.8% | 93.8% | 106% | 71.9% |  | 81.3% | 95.2%
